# Experimental data reported in PubChem BioAssay AID1159580 (chemical genetic matrix, 2015).
# Out of some 5,500 compounds screened, about 2,000 (36%) were called active. About 18% were inconclusive and are not listed. Some of the results follow. Unmarked numbers belong to inactive results. No stated cut-off is given here; in the data, active means normalized growth mostly below about 0.91 (no sharp cut-off); inconclusive means no clear call, values can overlap the other calls; inactive means mostly above about 0.92.
# Test: chemical genetic growth profiling, strain panel (AID 1159580);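 further: tested at 20 µM; growth read once vehicle control cultures reached saturation at 30 °C; 1 = growth at the plate median or of vehicle wells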
# Settings: S. cerevisiae deletion strains, growth OD
structure (smiles),measurement,setting,value
CC1=CC2C(CC1=O)C(C)=CCC2C(C)C (stereo unspecified),normalized growth,"locus YJR066W, strain TOR1, stronger effect = lower value",0.949
same,normalized growth,"locus YKL009W, strain mrt4, stronger effect = lower value",0.945
same,normalized growth,"locus YKL068W, stronger effect = lower value",0.978
same,normalized growth,"locus YKL085W, strain MDH1 (second series), stronger effect = lower value",0.932
same,normalized growth,"locus YKL085W, strain MDH1, stronger effect = lower value",0.932
same,normalized growth,"locus YKL160W, strain elf1, stronger effect = lower value",0.992
same,normalized growth,"locus YKR001C, strain vps1, stronger effect = lower value",0.623 (active)
same,normalized growth,"locus YKR026C, strain gcn3, stronger effect = lower value",0.983
same,normalized growth,"locus YKR091W, strain srl3, stronger effect = lower value",1.01
same,normalized growth,"locus YLL001W, strain dnm1, stronger effect = lower value",0.998
same,normalized growth,"locus YLL026W, stronger effect = lower value",1.01
same,normalized growth,"locus YLL041C, strain sdh2, stronger effect = lower value",1
same,normalized growth,"locus YLR027C, strain aat2, stronger effect = lower value",0.997
same,normalized growth,"locus YLR039C, strain RIC1, stronger effect = lower value",0.717
same,normalized growth,"locus YLR058C, strain SHM2, stronger effect = lower value",0.994
same,normalized growth,"locus YLR102C, strain apc9, stronger effect = lower value",0.985
same,normalized growth,"locus YLR113W, strain HOG1, stronger effect = lower value",0.968
same,normalized growth,"locus YLR221C, strain rsa3, stronger effect = lower value",0.979
same,normalized growth,"locus YLR258W, strain gsy2, stronger effect = lower value",1
same,normalized growth,"locus YLR262C, strain YPT6 (second series), stronger effect = lower value",0.896
same,normalized growth,"locus YLR262C, strain YPT6, stronger effect = lower value",0.709
same,normalized growth,"locus YLR268W, strain sec22, stronger effect = lower value",0.923
same,normalized growth,"locus YLR320W, strain mms22, stronger effect = lower value",0.9
same,normalized growth,"locus YLR330W, strain CHS5, stronger effect = lower value",0.873 (active)
same,normalized growth,"locus YLR342W, strain FKS1 (second series), stronger effect = lower value",0.864
same,normalized growth,"locus YLR342W, strain FKS1, stronger effect = lower value",1.01
same,normalized growth,"locus YLR357W, strain rsc2, stronger effect = lower value",1.03
same,normalized growth,"locus YLR370C, strain arc18, stronger effect = lower value",1.02
same,normalized growth,"locus YLR371W, strain rom2, stronger effect = lower value",0.841 (active)
same,normalized growth,"locus YLR384C, strain iki3, stronger effect = lower value",1
same,normalized growth,"locus YLR418C, strain cdc73, stronger effect = lower value",0.687 (active)
same,normalized growth,"locus YML016C, strain PPZ1, stronger effect = lower value",1.01
same,normalized growth,"locus YML032C, strain rad52, stronger effect = lower value",0.948
same,normalized growth,"locus YML120C, strain ndi1, stronger effect = lower value",1
same,normalized growth,"locus YML124C, strain tub3, stronger effect = lower value",0.985
same,normalized growth,"locus YMR058W, strain fet3, stronger effect = lower value",1.01
same,normalized growth,"locus YMR078C, strain ctf18, stronger effect = lower value",0.974
same,normalized growth,"locus YMR125W, strain sto1, stronger effect = lower value",1.01
same,normalized growth,"locus YMR129W, stronger effect = lower value",1.03
same,normalized growth,"locus YMR205C, strain PFK2, stronger effect = lower value",0.966
same,normalized growth,"locus YMR223W, strain ubp8, stronger effect = lower value",0.901 (active)
same,normalized growth,"locus YMR231W, strain pep5, stronger effect = lower value",0.984
same,normalized growth,"locus YMR307W, strain GAS1, stronger effect = lower value",0.795
same,normalized growth,"locus YNL067W, strain RPL9B, stronger effect = lower value",0.986
same,normalized growth,"locus YNL071W, strain lat1, stronger effect = lower value",0.913 (active)
same,normalized growth,"locus YNL183C, strain NPR1, stronger effect = lower value",0.96
same,normalized growth,"locus YNL209W, strain ssb2, stronger effect = lower value",1.01
same,normalized growth,"locus YNL233W, strain BNI4, stronger effect = lower value",0.874
same,normalized growth,"locus YNL248C, strain rpa49, stronger effect = lower value",0.997
same,normalized growth,"locus YNL250W, strain rad50, stronger effect = lower value",0.956
same,normalized growth,"locus YNL271C, strain bni1, stronger effect = lower value",0.936
same,normalized growth,"locus YNL298W, strain CLA4, stronger effect = lower value",0.924
same,normalized growth,"locus YNL307C, strain MCK1, stronger effect = lower value",0.914
same,normalized growth,"locus YNL322C, strain KRE1 (second series), stronger effect = lower value",1.01
same,normalized growth,"locus YNL322C, strain KRE1, stronger effect = lower value",1
same,normalized growth,"locus YNR049C, strain mso1, stronger effect = lower value",1.01
same,normalized growth,"locus YNR052C, strain pop2, stronger effect = lower value",0.895 (active)
same,normalized growth,"locus YOL006C, strain TOP1, stronger effect = lower value",0.683
same,normalized growth,"locus YOL012C, strain htz1",0.956
same,normalized growth,"locus YOL147C, strain pex11, stronger effect = lower value",0.945
same,normalized growth,"locus YOR001W, strain rrp6, stronger effect = lower value",0.984
same,normalized growth,"locus YOR061W, strain CKA2, stronger effect = lower value",0.967
same,normalized growth,"locus YOR069W, strain VPS5, stronger effect = lower value",0.978
same,normalized growth,"locus YOR070C, strain gyp1, stronger effect = lower value",0.992
same,normalized growth,"locus YOR080W, strain dia2, stronger effect = lower value",1.01
same,normalized growth,"locus YOR083W, strain WHI5, stronger effect = lower value",0.966
same,normalized growth,"locus YOR106W, strain vam3, stronger effect = lower value",0.973
same,normalized growth,"locus YOR136W, strain idh2, stronger effect = lower value",0.959
same,normalized growth,"locus YOR144C, strain elg1, stronger effect = lower value",0.969
same,normalized growth,"locus YOR184W, strain ser1, stronger effect = lower value",0.634 (active)
same,normalized growth,"locus YOR231W, strain MKK1, stronger effect = lower value",0.993
same,normalized growth,"locus YOR265W, strain rbl2, stronger effect = lower value",1.01
same,normalized growth,"locus YOR270C, strain vph1, stronger effect = lower value",0.844
same,normalized growth,"locus YOR290C, strain snf2, stronger effect = lower value",0.972
same,normalized growth,"locus YOR316C, strain cot1, stronger effect = lower value",0.983
same,normalized growth,"locus YPL051W, strain arl3, stronger effect = lower value",0.886 (active)
same,normalized growth,"locus YPL055C, strain LGE1, stronger effect = lower value",0.938
same,normalized growth,"locus YPL078C, strain atp4, stronger effect = lower value",0.991
same,normalized growth,"locus YPL106C, strain sse1, stronger effect = lower value",1.01
same,normalized growth,"locus YPL240C, strain hsp82, stronger effect = lower value",1.02
same,normalized growth,"locus YPL256C, strain CLN2, stronger effect = lower value",0.957
same,normalized growth,"locus YPR119W, strain clb2, stronger effect = lower value",0.978
same,normalized growth,"locus YPR141C, strain kar3, stronger effect = lower value",0.973
same,normalized growth,"locus YPR163C, strain tif3, stronger effect = lower value",0.97
same,normalized growth,"locus YPR167C, strain met16, stronger effect = lower value",0.995
same,normalized growth,"strain wtn01, stronger effect = lower value",0.898 (active)
